Screens deposited in PubChem by National Center for Advancing Translational Sciences (NCATS).
PKM2 activator: increases activity of human pyruvate kinase M2; P14618; purified PKM2, Kinase-Glo ATP luminescence, activation; response scale: 0% is enzyme alone, no compound; Potency, µM (top dose mostly 57.5 µM), without a hit: at the highest dose activation, hits mostly activators; 0.34% of 260,000 active; AID 1631; note: % is set by controls: 0 for no effect and ±100 for the full control effect; nearly all actives have a fitted effect of over 55% in size
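hPK-M2, >95% pure; 0.1 mM ADP / 0.5 mM PEP final; imidazole pH7.2 buffer w/ 7 mM MgCl2, 50 mM KCl; 1 h RT; Kinase-Glo lum. Intermediate enzyme activity for dual inhibitor/activator qHTS.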
GCN5L2 inh: GCN5L2 (KAT2A) acetyltransferase inhibition; 0.21% of 390,000 active; AID 504327; GCN5L2 HAT assay, ThioGlo1 CoA-SH fluorescence; Q92830; Potency, µM (series often up to 58.9 µM), for the others: at the top dose activity change, negative = inhibition, hits mostly inhibitors; note: % is set by controls: 0 for no effect and ±100 for the full control effect
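ThioGlo1-coupled HAT assay: 20nM GCN5L2, 70uM acetyl-CoA, 75uM H3(1-25) peptide, pH 7.5. Fluorescence read at 340/540nm at start and after 20 min at room temperature.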
PLK1 PBD inh: inhibitors of human PLK1 polo-box domain binding; P53350; Potency, µM, without a hit: max response, negative = inhibition, actives largely listed as inhibitors; 2.8% of 360,000 active; Plk1 PBD binding of FITC phosphopeptide, fluorescence polarization; AID 720504; note: series mostly up to about 57 µM; % is set by controls: 0 for no effect and ±100 for the full control effect; nearly all actives have a fitted effect of over 65% in size
Mito fusion yeast: inhibitors of mitochondrial division or activators of mitochondrial fusion. S. cerevisiae fusion-defective mutant growth rescue, CellTiterGlo 48 h. Potency, µM (titrated, usually from 46.1 µM), inactives show top-dose growth rescue (activation), usual class: activators. 0.23% of 320,000 active. AID 485298; note: % of control where 0% means no effect; nearly all actives have a fitted effect of over 45% in size
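Temperature-sensitive fusion-defective S. cerevisiae (e.g. fzo1-1, mgm1-5) were grown with compound in YPEG medium (3% ethanol, 3% glycerol) for 48 hours at 37C. Growth rescue was measured as viability by CellTiterGlo luminescence after 10 minutes at ambient.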
GLS inh: glutaminase GLS (human) inhibition; O94925; GLS enzymatic activity, qHTS titration; Potency, µM (highest dose often 45.5 µM), inactives show at the top dose activity change, negative = inhibition, usual class: inhibitors; 0.21% of 410,000 active; note: % is set by controls: 0 for no effect and ±100 for the full control effect
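hKGA; 45 mM KH2PO4 pH 8.2 + 0.02% Tween-20; cpd via pin tool; 1 mM Gln soln; GluOx/HRP/Amplex Red; RT 30 min; fluor. t0 & final.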
VDR inh: vitamin D3 receptor (human) inhibition; P11473; VDR-SRC2-3 peptide fluorescence polarization, 2 h; Potency, µM, for the others: max response, negative = inhibition, usual class: inhibitors; 0.93% of 400,000 active; AID 504847; note: % is set by controls: 0 for no effect and ±100 for the full control effect
Target sequence (P11473 whole entry, looked up): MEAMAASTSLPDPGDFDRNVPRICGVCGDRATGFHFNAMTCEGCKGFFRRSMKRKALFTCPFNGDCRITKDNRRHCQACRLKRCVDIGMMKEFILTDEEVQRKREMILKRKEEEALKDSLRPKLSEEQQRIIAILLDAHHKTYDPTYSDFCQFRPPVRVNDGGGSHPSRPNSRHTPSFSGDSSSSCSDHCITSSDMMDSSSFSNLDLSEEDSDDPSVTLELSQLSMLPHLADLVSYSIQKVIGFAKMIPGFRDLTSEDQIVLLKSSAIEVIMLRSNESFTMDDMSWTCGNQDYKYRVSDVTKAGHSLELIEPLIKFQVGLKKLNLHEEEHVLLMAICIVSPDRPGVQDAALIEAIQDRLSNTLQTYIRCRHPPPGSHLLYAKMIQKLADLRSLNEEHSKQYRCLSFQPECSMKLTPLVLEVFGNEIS
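FP read-out; VDR + SRC2-3 coactivator peptide; 23 nl compound by pintool; 2 h RT incubation; reagents held at 4 deg C, protected from light.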
* hit, by the source's call; ? = inconclusive; . = no result given; ! = a repeat was not active; [ ] = dose if it differs, or a comment. Compounds with a hit are over-represented: about 3.4% of the library has one in this group of screens. Calls come from the whole dose curve; as a rule, active = well fitted curve in the direction sought with a large enough effect; inconclusive = small, poorly fitted or top-dose-only effect, or another doubt; inactive = no such curve, though single readings can be large; an effect the other way counts as inactive or inconclusive. Potency is the fitted concentration of half-maximal effect.

SMILES	PKM2 activator	GCN5L2 inh	PLK1 PBD inh	Mito fusion yeast	GLS inh	VDR inh
O=C(O)c1ccc(N/N=C/c2ccc(OC(=O)c3ccccc3Cl)cc2)cc1	-4.0%	-18.7%	29.9µM*	1.4%	?	-8.4%
Cc1ccccc1NC(=O)Cn1nnc(C(=O)NCc2ccco2)c1N	-28.1%	-2.6%	26.7µM*	3.8%	16.7%	-25.2%
COC(=O)Cn1c(=O)c(C)nc2ccccc21	0.2%	-0.4%	29.9µM*	-3.1%	-16.6%	-17.9%
CCOC(=O)C(=CNc1ccc(N2CCCCC2)c(S(=O)(=O)Nc2ccccc2OC)c1)C(=O)OCC	.	.	10.6µM*	.	-7.2%	?
COc1ccc(-c2ccnc3nc(N4CCN(c5ccccc5)CC4)nn23)cc1	-3.7%	-14.5%	-0.4%	12.6µM*	24.9%	-7.9%
COC(=O)c1ccccc1S(=O)(=O)C(C)(C)C	18.7%	1.6%	23.8µM*	-3.0%	?	?
Cc1ccc(-n2nc(C(C)(C)C)cc2NC(=O)Nc2ccc(OCCN3CCOCC3)c3ccccc23)cc1	.	.	.	.	5.5%	.
O=C(N/N=C/c1ccccc1Cl)c1ccncc1	-0.1%[11.5 µM]	-15.6%	-12.0%	-1.0%	10.4%	-21.5%
CC(C)(C)NC(=S)N1CCC2CC1c1cc(-c3ccc4c(c3)OCO4)ccc12 (stereo not drawn)	.	.	-7.6%	.	15.8µM*	.
O=C(CN1CCCCCC1)Nc1nc2ccccc2s1	.	.	-12.0%	.	16.0%	15.4%
COc1cc(C(=O)NCCC(=O)NCc2cccs2)cc(OC)c1OC	.	.	-2.8%	.	-11.5%	.
CCOC(=O)c1sc(NC(=O)CSc2n[nH]c(-c3ccccc3)n2)c(C#N)c1C	-9.8%	-11.6%	3.77µM*	?	-17.6%	-21.9%
COc1ccccc1NC(=O)C1=C(C)Nc2c(C(=O)Nc3cccc(C)c3)cnn2C1c1ccccc1Cl (stereo not drawn)	.	-6.5%	.	.	2.1%	14.9%
O=C(CC1C(=O)NCCN1C(=O)Nc1ccccc1)Nc1cc(Cl)cc(Cl)c1 (stereo not drawn)	-1.0%	-8.4%	-4.1%	-0.6%	0.3%	-15.4%
COC(=O)C(=Cc1cc(Br)c(OC)c(Br)c1)C(=O)OC	.	.	.	.	.	8.91µM*
Clc1ccc(-n2nnnc2Sc2ncnc3sccc23)cc1	.	.	8.44µM*	.	-9.1%	79.4µM*
CCN(/N=C/c1cccs1)c1cc(=O)n(C)c(=O)[nH]1	22.4µM*	-7.5%	1.4%	0.7%	3.0%	-5.0%
CCCCNC(=O)C(NC(=O)c1ccc2c(c1)OCO2)C(=O)c1ccccc1 (stereo not drawn)	.	.	-2.3%	.	.	.
Cc1c(C(=O)OCC(C)C)[nH]c2c1C(=O)CC(c1ccco1)C2 (stereo not drawn)	?	-8.7%	-10.3%	27.0%	-9.4%	-14.1%
CCc1nn(C(C)C(=O)NCCc2ccccc2)c(=O)c2cc3occc3n12 (stereo not drawn)	.	-5.0%	-15.9%	2.1%	1.8%	17.3%
CCCCc1ccc(/C=C2/C(=O)ON=C2c2ccccc2)s1	-3.3%	-5.3%	-10.9%	-0.7%	5.2%	?
O=c1c(-c2ccco2)nc2ccccc2n1C(CCc1ccccc1)c1nc2ccccc2[nH]1 (stereo not drawn)	.	.	2.99µM*	.	.	.
COc1ccc(S(=O)(=O)N2CCOCC2)cc1NC(=O)C1CCN(S(=O)(=O)c2ccc(Cl)cc2)CC1	.	.	6.2%	.	2.6%	-11.4%
Cc1ccc(NC(=O)c2ncn(CCCNCC(C)c3ccccc3)n2)cc1C (stereo not drawn)	.	.	-6.2%	.	-1.0%	-17.1%
CCCN1CCc2c(sc(NC(=O)CCS(=O)(=O)c3ccccc3)c2C(=O)OC)C1	-3.9%	0.6%	-12.2%	0.4%	3.1%	1.6%
SMILES	PKM2 activator	GCN5L2 inh	PLK1 PBD inh	Mito fusion yeast	GLS inh	VDR inh
Cc1ccc(N2C3=C(C(=O)CC(C)(C)C3)C(c3cn(C)nc3C)C3=C2CC(C)(C)CC3=O)cc1	.	.	3.77µM*	.	?	20µM*
CC(=O)Nc1ccc(S(=O)(=O)NNC(=O)c2ccc3c(c2)OCO3)cc1	-2.1%	0.8%	0.2%	6.2%	0.7%	1.3%
Cc1ccc(S(=O)(=O)Cc2cc(F)c([N+](=O)[O-])cc2[N+](=O)[O-])cc1	-7.4%	-9.5%	2.38µM*	-73.7%	5.3%	-8.2%
CC(=O)Nc1ccc(S(=O)(=O)Nc2ccc([N+](=O)[O-])cc2)cc1	.	-19.0%	.	.	-11.8%	6.0%
NS(=O)(=O)c1cccc2c1c([N+](=O)[O-])cc1nc(O)c(O)nc12	.	-16.5%	-10.0%	22.5%	12.4%	39.8µM*!
O=C(N/N=C/c1cn(-c2cccs2)nc1-c1ccccc1)c1ccc(O)cc1	-7.2%	-7.4%	-3.6%	3.7%	6.0%	3.1%
COc1ccccc1NS(=O)(=O)c1cc(NC(=O)c2[nH]c(C)c(C(C)=O)c2C)ccc1N1CCOCC1	15.8µM*	0.5%	-26.3%	0.4%	6.7%	-19.4%
O=C(OCC(=O)N1CCc2ccccc2C1)c1ccc(Cl)c([N+](=O)[O-])c1	.	-3.3%	-14.5%	4.0%	-3.6%	-19.6%
Cn1c(=O)c2sccc2n2c(CCCC(=O)NCc3ccccc3)nnc12	.	-7.5%	.	.	-0.1%	1.9%
O=c1[nH][nH]c(=S)n1C1CCCCC1	-77.5%	15.8µM*	2.99µM*	-0.4%	?	35.5µM*
Cc1cc(NC(=O)CSc2nc3c([nH]c4ccccc43)c(=O)n2-c2ccccc2F)no1	0.3%	-13.4%	-5.7%	-1.0%	-0.9%	-3.4%
N[C@H](C(=O)O)C1C(C(=O)O)C1C(=O)O (stereo partly drawn)	.	-11.6%	.	.	.	-2.7%
O=C(Nc1ccc(Cl)c([N+](=O)[O-])c1)ONC1=NCCCCC1	-6.8%	-3.4%	26.7µM*	1.6%	?	-8.2%
Cc1cc(Br)ccc1NC(=O)c1ccccc1-c1ccccc1	3.6%	-14.5%	0.7%	14.1µM*	-17.5%	-5.7%
CC(=O)Cc1nsc(Nc2ccc(C)cc2)n1	10.1%	-5.2%	26.7µM*	2.8%	-9.8%	?
CCOCCn1c(=O)c2c(nc3n2CC(C)CN3Cc2ccccc2)n(C)c1=O (stereo not drawn)	0.2%[0.46 µM]	-3.2%	29.9µM*	-5.0%	0.2%	-19.9%
Nc1nnc(SCC(=O)NC2CCCC2)s1	-3.4%[0.46 µM]	-0.3%	4.5%	6.0%	-1.4%	-1.4%
CCCN(CCC)CCCNC(=O)Cn1ncc2c3ccccc3n(Cc3ccccc3F)c2c1=O	.	-18.7%	.	.	2.2%	6.5%
COc1ccccc1OCC(=O)Nc1cc(S(=O)(=O)N2CCOCC2)ccc1N1CCCCC1	.	-5.9%	23.8µM*	.	23.0%	-24.1%
Cc1ccc(NC2=NCCC2)cc1Cl	-17.8%	-0.9%	-0.5%	6.5%	-3.2%	-4.3%
COc1ccc(-c2nc(CSCC(=O)N3CCN(c4cccc(C)c4C)CC3)c(C)o2)cc1OC	.	-11.8%	.	.	2.0%	4.0%
CCOC(=O)c1sc2nc(N3CCOCC3)c3c(c2c1N)CCCC3	2.6%	-2.6%	-1.6%	-0.4%	?	-7.7%
CC(=O)NC1Sc2ccccc2N=C1c1ccccc1 (stereo not drawn)	-13.0%	-22.5%	18.9µM*	-2.4%	-3.3%	79.4µM*
CC(C)(C)N(Cc1ccc2c(c1)OCO2)C(=O)/C=C\S(=O)c1ccccc1 (stereo not drawn)	.	.	?	.	18.4%	70.8µM*
COc1ccc(N2CCCC2)c(NC(=O)c2ccc([N+](=O)[O-])o2)c1	-0.8%	-6.5%	23.8µM*	0.3%	12.6µM*	79.4µM*
